In all, about 68,000 sequences were measured (“fluorescence intensity (a.u.)”: median about 9,100, highest 2% from about 16,000 on). The entries come from a sample that favours the highest values as a whole.
Molecular target: OsWRKY34 (Oryza sativa, UniProt Q0JBA9 1-250)
Experiment: protein-binding microarray (RPBM); PBS, 2% BSA, 51.3 ng/ul salmon testes DNA, 50 uM zinc acetate, 200 nM TF, 25 C, 1 h; high values mean tight binding
Details: protein: recombinant; tags: N-terminal polyhistidine and DsRed monomer fusion (pET32a); label: CyDye5-dUTP incorporated in the synthesized complementary strand; 3' TTTTT single-stranded linker to array surface; dsDNA, one strand shown
In short: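 The binding signal for each feature is its fluorescence intensity in arbitrary units. An Axon 4000B scanner was used to read a custom Agilent array that had been made double-stranded with Cy5-dUTP primer extension, blocked with 2% BSA, incubated at 25 °C for 1 h with 200 nM protein in PBS, 2% BSA, salmon testes DNA and 50 µM zinc acetate, and washed. The protein was an N-terminal polyhistidine–DsRed transcription factor fusion from E. coli BL21-CodonPlus, purified on Ni–NTA.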

Sequence of OsWRKY34 (Q0JBA9 entry or part of it): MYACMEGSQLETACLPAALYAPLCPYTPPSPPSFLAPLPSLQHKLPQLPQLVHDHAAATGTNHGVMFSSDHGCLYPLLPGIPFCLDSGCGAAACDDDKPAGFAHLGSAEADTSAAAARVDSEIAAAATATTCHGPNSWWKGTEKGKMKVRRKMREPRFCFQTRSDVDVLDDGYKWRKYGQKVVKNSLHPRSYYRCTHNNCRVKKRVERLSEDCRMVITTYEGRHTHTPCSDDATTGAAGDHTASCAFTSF

Sequence | binding signal
GAGGTTAGCTCGCCTCTGATTGGGTTGGTTGGGTGGTCGGCGGAGTCACCTAGTGCAG | 10100 fluorescence intensity (a.u.)
CGCTGTATTTTGTTGGGATCACCTGTACATTTCTTCACAACGGAGTCACCTAGTGCAG | 10900 fluorescence intensity (a.u.)
GGGCGGTTCTTCTTCTTCGTCTTCGTCTTGGCGCCGGTCGCGGAGTCACCTAGTGCAG | 17200 fluorescence intensity (a.u.)
ACGTCTCCACCACCACCACCGGCCAAACGCCGACCTCATCCGGAGTCACCTAGTGCAG | 9450 fluorescence intensity (a.u.)
GATCGTGGGAGGGAGGATTGGCCGGTTGTACTACAGTTGACGGAGTCACCTAGTGCAG | 8660 fluorescence intensity (a.u.)
GACGGGCGGCGGTGGGGCTGACGCGGGCGACGGAGGGGCTCGGAGTCACCTAGTGCAG | 11500 fluorescence intensity (a.u.)
GCAAACTTTATTGCTCCGCGTTCTTCCTTTCTCTGTGTTTCGGAGTCACCTAGTGCAG | 8910 fluorescence intensity (a.u.)
GGTTGCGTTGTTGCGGGCGTTGTTGCGGGCGGGCGGTCAGCGGAGTCACCTAGTGCAG | 16600 fluorescence intensity (a.u.)
TTCTTGGGGCTGGAGAGGGTGGGGATGGTGGTGCGGATGCCGGAGTCACCTAGTGCAG | 15000 fluorescence intensity (a.u.)
TCTGTATATATTACTACTTGCGTTTCTCTTTCTTTCTTCCCGGAGTCACCTAGTGCAG | 11000 fluorescence intensity (a.u.)
AAACCTCGCATGCCAATAGTTGGGAACGCCGGGGCGGGGTCGGAGTCACCTAGTGCAG | 9340 fluorescence intensity (a.u.)
CATATGTTGTTTTCTATTTCCCACTAATTTTCGTCATTTTCGGAGTCACCTAGTGCAG | 10400 fluorescence intensity (a.u.)
CCAAGCGCCCGCCGCCTCGCTCCCTCCTCTTCCTTGACCTCGGAGTCACCTAGTGCAG | 35200 fluorescence intensity (a.u.)
TATAACACCAATGACTCTATCTTCATCCGCATGCGTGCCGCGGAGTCACCTAGTGCAG | 9390 fluorescence intensity (a.u.)
ACAAATTTGTAGCCCGCTGCTCTTCTCTCTCATCTTTTATCGGAGTCACCTAGTGCAG | 9220 fluorescence intensity (a.u.)
CTTTCCTTGCGCTGTTCTTCGCTTCATCCATCCATCAGCTCGGAGTCACCTAGTGCAG | 10800 fluorescence intensity (a.u.)
ACTGTGAATGTGTGACTAAATGGGCCGAGCCCAACTACTACGGAGTCACCTAGTGCAG | 9860 fluorescence intensity (a.u.)
CTCGGGAATTCGGGTGGTTTGGTTGGGTTTCGTGGAGAATCGGAGTCACCTAGTGCAG | 18700 fluorescence intensity (a.u.)
TTTCCTTTACTTTGGTGGTTCTTTTTTTTTTCTTTGTTTCCGGAGTCACCTAGTGCAG | 11400 fluorescence intensity (a.u.)
CATGTGCTAAAAAGTCAACGGTATCAAACATTTTTAAACGCGGAGTCACCTAGTGCAG | 15800 fluorescence intensity (a.u.)
ACGCGCGGCCTAGTTGTGTGTGGGTGTGTGAGGTGAGGGGCGGAGTCACCTAGTGCAG | 11000 fluorescence intensity (a.u.)
TATCGTCCGGTGCTCCTCGTCCATGTCAACAGCTACCATACGGAGTCACCTAGTGCAG | 9850 fluorescence intensity (a.u.)
ATCAAGCCGAATAGTGCTGACATCTTCATTCTGGTTTTTTCGGAGTCACCTAGTGCAG | 9510 fluorescence intensity (a.u.)
CGCTTCCTGTTGTGATTATGTAATCTTGTATTCTTGTTGACGGAGTCACCTAGTGCAG | 11600 fluorescence intensity (a.u.)
GGCTTCATCACAGCATCCATCGCCGCCGGCCACCACCACCCGGAGTCACCTAGTGCAG | 12700 fluorescence intensity (a.u.)
TTTTTTTATTCGTGTCTGAAAATCATTTCCGATATCCGGTCGGAGTCACCTAGTGCAG | 8470 fluorescence intensity (a.u.)
GGTTGGGTGTTTTTGCTTCTCTTGTAGTCTTTGTGTAGAACGGAGTCACCTAGTGCAG | 21500 fluorescence intensity (a.u.)

Sequence | binding signal
TGACGCCGTTGACTTTTTTAAACATGTTTGATCGTTCGTCCGGAGTCACCTAGTGCAG | 35900 fluorescence intensity (a.u.)
CGAGGGAGAGGGGAGAGGGGAGTGCGGCGGGTGAGGCGGGCGGAGTCACCTAGTGCAG | 9650 fluorescence intensity (a.u.)
AGAATGTTTGCTCAAAGTATGTTTTTGTCATCTGTTTTTCCGGAGTCACCTAGTGCAG | 8800 fluorescence intensity (a.u.)
TTCTAAATTTGAAACGGTTTTATGACTTCTTTTCAGCGTTCGGAGTCACCTAGTGCAG | 8520 fluorescence intensity (a.u.)
ATCCCCATTTTTTTCCCAAGTGGTACACTGAAATTTTTTTCGGAGTCACCTAGTGCAG | 8100 fluorescence intensity (a.u.)
TGGGGTCATGTTTGTACTTTGGCAACTGGTCGACTTCATACGGAGTCACCTAGTGCAG | 18400 fluorescence intensity (a.u.)
CTCTCTCTCTCTCTCTCTCTCTCTCTCCAACGCGCGCGCGCGGAGTCACCTAGTGCAG | 8700 fluorescence intensity (a.u.)
AGGGAGGCGTAGGTTGTGGTCGTTGTTGCGGTTTGGAGTTCGGAGTCACCTAGTGCAG | 8250 fluorescence intensity (a.u.)
TAATGACTTATCCTGCGGTGAAAAATCTTCATCTTCGTATCGGAGTCACCTAGTGCAG | 8160 fluorescence intensity (a.u.)
GAGTCATAGTAGTGTAGTAGTGGGTCAACTCAGTCAAGTCCGGAGTCACCTAGTGCAG | 8290 fluorescence intensity (a.u.)
GAAGCCATATCATCTTAATTGTTTTTAGCTCTTCTCTCATCGGAGTCACCTAGTGCAG | 10300 fluorescence intensity (a.u.)
TCCCATCACACACACCACCGCTCCGCTCCATGTCGCACCACGGAGTCACCTAGTGCAG | 8350 fluorescence intensity (a.u.)
CATCCATCGTATCCACCGCCGTCGCCTTCCATCCTCCCCGCGGAGTCACCTAGTGCAG | 8040 fluorescence intensity (a.u.)
CGTTTTTGTGTCTTTCATTTGAGGAGGAACTGCGATTCTTCGGAGTCACCTAGTGCAG | 9400 fluorescence intensity (a.u.)
CCACCCTTTTTCTCTGCTTCCAGTGTACGTTTTCGAATAACGGAGTCACCTAGTGCAG | 9880 fluorescence intensity (a.u.)
TTGGTTGATTTTGATTGCTTTGCTCCTTTTCTGACTTGCTCGGAGTCACCTAGTGCAG | 9410 fluorescence intensity (a.u.)
AATCTTCTAACCACCGTACGTTCTCCTCGCACTATAAATACGGAGTCACCTAGTGCAG | 11500 fluorescence intensity (a.u.)
TCGCTAGTAGCTGTTGCTGCCTCTCCACCGCGTCCCTCTCCGGAGTCACCTAGTGCAG | 11000 fluorescence intensity (a.u.)
AGTATTGTTTTCTCGCTGTCTCTATCCAAATCTTTGAAAACGGAGTCACCTAGTGCAG | 17200 fluorescence intensity (a.u.)
GTGAGGTGGGGTGGTGTGGCTTCTGCTGCTGCTGCTACTGCGGAGTCACCTAGTGCAG | 15100 fluorescence intensity (a.u.)
AAACATGTTTAAAAAAGTCAACGGCGTCAAACATTTAGGGCGGAGTCACCTAGTGCAG | 13800 fluorescence intensity (a.u.)
ATTTCAGGCCCACTAGTCCGCTCTTCCTCTTCTTTTTTTTCGGAGTCACCTAGTGCAG | 9840 fluorescence intensity (a.u.)
TTTCTACACCCTGTAGATCCTTGGACCCACATGCAGACCACGGAGTCACCTAGTGCAG | 8730 fluorescence intensity (a.u.)
GAAATATTTGACACCGTTGACTTTTTAGCATATGTTTGACCGGAGTCACCTAGTGCAG | 30700 fluorescence intensity (a.u.)
ATCTTTTTACCCAATTCTTGATCACTCTTCTTGGTCGTTCCGGAGTCACCTAGTGCAG | 8060 fluorescence intensity (a.u.)
TATATATATATATATATATATATTCACAAATTATTTTTCACGGAGTCACCTAGTGCAG | 23500 fluorescence intensity (a.u.)
TTTTGAGTGCTTTTATTTCTTTATTTCTTTATTTCTTTATCGGAGTCACCTAGTGCAG | 9320 fluorescence intensity (a.u.)

From article PMC7819943, “Rice protein-binding microarrays: a tool to detect cis-acting elements near promoter regions in rice”
